NPC1 promoter act: activators of NPC1 promoter; AID 485313; Huh7 NPC1 promoter luciferase reporter, 24 h; 320,000 tested, 2.4% active; Potency, µM (titrated, usually from 9.22 µM), for inactives: at the highest dose activation, hits mostly activators; further: % of control where 0% means no effect; nearly all actives have a fitted effect of over 60% in size
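Compounds in DMSO were transferred onto Huh7 NPC1-luciferase reporter cells pre-incubated 2 h; after 24 h at 37 °C, Amplite reagent was dispensed and luminescence recorded 10 min later.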
FLuc counter: counter-screen for miR-21 project: firefly luciferase inhibitors or activators; 360,000 tested, 6.9% active; purified FLuc, Km substrates, luminescence inhibition; Potency, µM (titrated, usually from 57.5 µM), for inactives: at the highest dose activity change, negative = inhibition, most hits filed as inhibitors; P08659;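 further: plate controls were vehicle for no effect and reference inhibitor for full effect; nearly all actives have a fitted effect of over 55% in size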
Target sequence (P08659 whole entry, looked up): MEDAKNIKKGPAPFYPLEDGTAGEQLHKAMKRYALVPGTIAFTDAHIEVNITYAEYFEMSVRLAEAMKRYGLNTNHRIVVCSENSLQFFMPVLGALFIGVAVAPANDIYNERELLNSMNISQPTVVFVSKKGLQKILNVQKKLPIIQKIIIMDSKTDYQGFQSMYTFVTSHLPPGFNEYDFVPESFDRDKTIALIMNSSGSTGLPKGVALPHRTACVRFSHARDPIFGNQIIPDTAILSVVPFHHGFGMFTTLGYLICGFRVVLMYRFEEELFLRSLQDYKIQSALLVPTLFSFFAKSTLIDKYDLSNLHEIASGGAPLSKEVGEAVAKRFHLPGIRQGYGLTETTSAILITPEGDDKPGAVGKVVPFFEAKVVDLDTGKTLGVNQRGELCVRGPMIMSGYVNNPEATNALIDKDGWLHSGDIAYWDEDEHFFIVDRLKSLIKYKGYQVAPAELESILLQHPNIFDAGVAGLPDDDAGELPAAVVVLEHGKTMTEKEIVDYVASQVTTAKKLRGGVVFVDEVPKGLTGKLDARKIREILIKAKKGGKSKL
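Purified P. pyralis luciferase, 10 nM final, with Km-level 10 uM D-luciferin and 10 uM ATP in 50 mM Tris acetate pH 7.5, 10 mM Mg acetate, 0.01% Tween-20, 0.05% BSA; 6-point qHTS titration about 60 µM downward; luminescence read.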
Luc counter: counter-screen: inhibitors of Kinase-Glo firefly luciferase; Q27757; Kinase-Glo luciferase, ATP luminescence, 8 min; Potency, µM (series often up to 38.3 µM), for the others: at the top dose activity change, negative = inhibition, actives largely listed as inhibitors; 200,000 tested, 0.28% active; AID 1379; further: on the % scale 0 is the no-effect control and ±100 the full control effect; nearly all actives have a fitted effect of over 60% in size
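Luminescence was the read-out, taken after 8-minute incubation at ambient temperature. Luciferase turned over luciferin with 10 uM ATP in imidazole pH 7.2 buffer containing KCl, MgCl2, Tween 20 and BSA.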
ELG1 genotox: induces genotoxicity in HEK293T cells with luciferase-tagged ELG1; HEK293T ELG1-luciferase reporter, luminescence, 16 h; Potency, µM (titrated, usually from 46 µM), for the others: top-dose activity change, positive = activation, usual class: activators; 330,000 tested, 1.3% active; further: % of control where 0% means no effect; nearly all actives have a fitted effect of over 60% in size
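HEK293T cells expressing luciferase-tagged ELG1 were exposed to compound or DMSO vehicle for 16 hr at 37 °C and 5% CO2. Luciferase activity was then measured with ONE-Glo after 30 min at room temperature.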
Rab9 promoter act: activators of Rab9 promoter. 320,000 tested, 2.8% active. Huh7 Rab9 promoter-luciferase reporter, luminescence, 24 h. Potency, µM (doses to about 9.22 µM), for the others: at the top dose activation, negative = inhibition, hits mostly activators; further: % of control where 0% means no effect; nearly all actives have a fitted effect of over 60% in size
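Stable Rab9-luc Huh7, 1500 cells/well, 2 h settle; cmpd in DMSO, 24 h, 37 °C/5% CO2; luciferase reagent 10 min RT; luminescence.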
SMN2 splice enh: increases expression of the SMN2 splice variant. HEK293 SMN2-luciferase splicing reporter, luminescence, 30-36 h. Potency, µM (highest dose often 46.1 µM), without a hit: at the top dose activity change, positive = activation, actives largely listed as activators. 210,000 tested, 2.8% active; further: % of control where 0% means no effect; nearly all actives have a fitted effect of over 55% in size
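qHTS luciferase splicing reporter: luminescence rises when SMN2 exon 7 is included in transfected HEK293 cells. Compound exposure lasted 30-36 h at 37C, with 4.5 mM final sodium butyrate as control, followed by a ONE-Glo read.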
An asterisk follows results filed as active; [ ] = dose if it differs, or a comment. Sampled rows, rich in hits. Any-hit rate of the full collection: about 7.5%. The call rests on the fitted dose curve; in most records, active means well fitted curve in the direction sought with a large enough effect; inconclusive means small, poorly fitted or top-dose-only effect, or another doubt; inactive means no such curve, though single readings can be large; an effect the other way counts as inactive or inconclusive. Potency means the concentration at half of the fitted maximal effect.

What do the screens show for `COC(=O)c1cccc(OC(N)=O)c1`?
NPC1 promoter act: -1%; FLuc counter: -1%; Luc counter: 10%; ELG1 genotox: 0%; Rab9 promoter act: -2%; SMN2 splice enh: -1%

How did Cc1ccc2cc(CCNC(=O)c3ccco3)c(=O)[nH]c2c1 do in these assays?
NPC1 promoter act: inconclusive; FLuc counter: 19µM*; Luc counter: 3%; ELG1 genotox: 18%; Rab9 promoter act: 2.5µM*; SMN2 splice enh: 10µM*

How did Cc1ccccc1CSc1ccc(-c2cccs2)nn1 do in these assays?
FLuc counter: 7.6µM*

How did Cc1ccc(NC(=O)Nc2ccc3c(c2)CCC3)cc1C do in these assays?
NPC1 promoter act: 30%; FLuc counter: 1%; ELG1 genotox: 14%; Rab9 promoter act: 29%

Results for CN(C)c1ccc(NS(=O)(=O)c2cc(Cl)ccc2Cl)cc1 ?
NPC1 promoter act: -2%; FLuc counter: 19µM*; Luc counter: 4%; ELG1 genotox: 5%; Rab9 promoter act: 0%; SMN2 splice enh: -8%

What do the screens show for `O=C(Nc1ccc(Cl)cc1Cl)c1cc(S(=O)(=O)N2CCN(c3ccccc3F)CC2)ccc1F`?
FLuc counter: -2%

Results for COc1ccc(N=Nc2nc3cc(Br)c(Br)cc3n2C)c(OC)c1 ?
NPC1 promoter act: 0%; FLuc counter: 5.4µM*; Luc counter: -20%; ELG1 genotox: -19%; Rab9 promoter act: 0%; SMN2 splice enh: 17%

What do the screens show for `CCOC(=O)c1cc2c(C)n(-c3ccc(C)cc3)c(C)c2ccc1=O`?
NPC1 promoter act: inconclusive; FLuc counter: 0.38µM*; Luc counter: 4%; ELG1 genotox: 8%; Rab9 promoter act: inconclusive; SMN2 splice enh: -13%

Results for Cc1ccc(NC(=S)NCC(C)C)cc1 ?
NPC1 promoter act: 11%; FLuc counter: 19µM*; Luc counter: -1%; ELG1 genotox: 14%; Rab9 promoter act: 14%; SMN2 splice enh: inconclusive

Results for CC(C)N(Cc1ccccc1)c1ncnc2c1nnn2C ?
FLuc counter: -1%

What do the screens show for `O=C(CCC(=O)c1cccs1)OCc1nc2ccccc2s1`?
NPC1 promoter act: 1%; FLuc counter: inconclusive; Luc counter: -5%; ELG1 genotox: 4%; Rab9 promoter act: 1%; SMN2 splice enh: 6%

Results for CCCCC(=O)Nc1ccccc1C(=O)OCC(=O)c1ccc2c(c1)OCCO2 ?
NPC1 promoter act: 29%; FLuc counter: 1.2µM*; Luc counter: -6%; ELG1 genotox: 4%; Rab9 promoter act: inconclusive; SMN2 splice enh: -9%

How did Cc1ccc2c(=O)c(C(=O)NCc3cccs3)c[nH]c2c1 do in these assays?
NPC1 promoter act: 17%; FLuc counter: 17µM*; Luc counter: -4%; ELG1 genotox: 16%; Rab9 promoter act: inconclusive; SMN2 splice enh: -1%

Results for COCCn1c(SCC(=O)c2cc(C)n(C)c2C)nc2ccccc2c1=O ?
NPC1 promoter act: 16%; FLuc counter: inconclusive; Luc counter: -1%; ELG1 genotox: 1%; Rab9 promoter act: 24%; SMN2 splice enh: 18%

What do the screens show for `O=C(c1cc(C(F)(F)F)cc(C(F)(F)F)c1)N1CCC[C@@]2(CCN(c3ccccc3)C2)C1`?
Luc counter: 1%; SMN2 splice enh: -18%

How did Cc1nnc2c(Nc3cccc(O)c3)nc3ccccc3n12 do in these assays?
FLuc counter: 4%; SMN2 splice enh: 22%

Results for CN(/N=C/c1c[nH]c2ccccc12)c1cnn(-c2ccc(F)c(Cl)c2)c(=O)c1Cl ?
NPC1 promoter act: -1%; FLuc counter: 13µM*; Luc counter: -2%; ELG1 genotox: 3%; Rab9 promoter act: 11%; SMN2 splice enh: 8%

What do the screens show for `CC1CCC(=C(C#N)c2nc(-c3cc4ccccc4oc3=O)cs2)CC1` (stereo not given)?
NPC1 promoter act: 3.5µM*; FLuc counter: 2.7µM*; Luc counter: -3%; ELG1 genotox: 6.5µM*; Rab9 promoter act: 4µM*; SMN2 splice enh: inconclusive

How did CC(=O)N(C)c1ccc(NC(=O)/C=C/c2ccccc2Cl)cc1 do in these assays?
NPC1 promoter act: 29%; FLuc counter: 6µM*; Luc counter: -7%; ELG1 genotox: inconclusive; Rab9 promoter act: inconclusive; SMN2 splice enh: 29%

How did CCOc1ccc(NC(=O)C2CCCN(S(=O)(=O)c3ccc(Br)s3)C2)cc1 (stereo not given) do in these assays?
FLuc counter: -1%; SMN2 splice enh: 13%

Results for COc1ccc(-c2nc(=S)[nH][nH]2)cc1 ?
NPC1 promoter act: 0%; FLuc counter: 0%; Luc counter: 0%; ELG1 genotox: 8%; Rab9 promoter act: 10%; SMN2 splice enh: 8%

Results for Nc1c(-c2ccccc2)cnn1-c1ccccc1 ?
NPC1 promoter act: 3.2µM*; FLuc counter: 11µM*; ELG1 genotox: inconclusive; Rab9 promoter act: 3.5µM*

Results for CCOC(=O)c1[nH]c(C)c(C(=O)Nc2ccccc2C)c1C ?
NPC1 promoter act: -27%; FLuc counter: -6%; Luc counter: 3%; ELG1 genotox: inconclusive; Rab9 promoter act: -32%; SMN2 splice enh: 28%

Results for CCOC(=O)c1nc2c(ccc3ccccc32)cc1C ?
NPC1 promoter act: -1%; FLuc counter: 15µM*; ELG1 genotox: 5%; Rab9 promoter act: 0%

Results for Cn1c(-c2ccc(F)cc2)cnc1SCC(=O)Nc1ccccc1 ?
NPC1 promoter act: -4%; FLuc counter: -3%; Luc counter: 1%; ELG1 genotox: -6%; Rab9 promoter act: -13%; SMN2 splice enh: 0%

How did NS(=O)(=O)c1ccc(CCNC(=O)c2ccc3ccccc3n2)cc1 do in these assays?
NPC1 promoter act: 12%; FLuc counter: inconclusive; Luc counter: -2%; ELG1 genotox: inconclusive; Rab9 promoter act: 1%; SMN2 splice enh: 12%

How did COc1ccc(NC(=O)c2cccn(CC=C(C)C)c2=O)cc1 do in these assays?
NPC1 promoter act: inconclusive; FLuc counter: 17µM*; Luc counter: 2%; ELG1 genotox: 6%; Rab9 promoter act: 1.6µM*; SMN2 splice enh: 2%

Results for Clc1ccc(Nc2ncnc3c2cnn3-c2ccccc2)cc1 ?
NPC1 promoter act: inconclusive; FLuc counter: 13µM*; Luc counter: 2%; ELG1 genotox: 12µM*; Rab9 promoter act: inconclusive; SMN2 splice enh: 43%

What do the screens show for `O=C(NCc1nc2ccccc2[nH]1)c1ccco1`?
NPC1 promoter act: 2%; FLuc counter: 1%; Luc counter: 1%; ELG1 genotox: 20%; Rab9 promoter act: 5%; SMN2 splice enh: 6%

What do the screens show for `COc1ccccc1C(=O)Nc1ccc2oc(-c3cccc4c(Br)cccc34)nc2c1`?
FLuc counter: inconclusive; SMN2 splice enh: 1%

What do the screens show for `Nc1sc(-c2ccccc2)cc1C(=O)N/N=C/c1ccc(Cl)cc1`?
NPC1 promoter act: 0%; FLuc counter: 6µM*; ELG1 genotox: 1%; Rab9 promoter act: -1%

Screens from PubChem.
